# Source: PubChem BioAssay (Tox21)
# Inconclusive results are not listed. A call without a number means that no potency is given here. The source made the active and inactive calls. Calls follow the shape of the dose curve; as a rule, active = well fitted activation curve with a large enough effect in the repeat runs; inconclusive = weak or mixed curves; inactive = flat fitted curve, though single readings scatter.
# Test: A CellTox Green Cytotoxicity Assay to monitor cytotoxicity in HEK293 cells - 24 hour (AID 1224875); also: nearly all actives have a fitted effect of over 45% in size
# Settings: CellTox Green fluorescence; series mostly up to 76.8 µM
# Excerpt: National Center for Advancing Translational Sciences [NCATS]
# NIH Chemical Genomics Center [NCGC]
# U.S. Environmental Protection Agency [EPA]
# National Institutes of Environmental Health Sciences [NIEHS]
# National Toxicology Program [NTP]
# Cell-based models are critical for drug discovery. Determining the natural cytotoxic effects resulting from test compounds is an essential research activity. A CellTox Green Cytotoxicity Assay to monitor cytotoxicity in real time of continues cell culture during 40 hours of the compound treatment was used to screen Tox21 10K library compounds in Hek293 cells. CellTox Green Cytotoxicity Assay is a nonlytic, homogeneous, biofluorescent method to measure cytotoxicity in cell culture after experimental manipulation. The assay system uses a proprietary asymmetric cyanine dye that is excluded from viable cells but preferentially stains the dead cell's DNA. […] Viable cells produce no appreciable increases in fluorescence. Therefore, the fluorescence signal produced by the binding interaction with dead cell DNA is proportional to cytotoxicity.
# The mixture of Hek293 cell suspension and reagents were dispensed at 600cells/6 ul/well in 1536-well tissue culture treated black solid bottom plates using a Multidrop dispenser. After the assay plates were incubated at a 37 C/5% CO2 incubator for 5 hours, 23 nL of compounds dissolved in DMSO, positive and negative controls was transferred to the assay plate by a pintool work station. The plates were incubated at 37 C for 40 hours. The fluorescence intensity were measured at 0h, 8h, 16h, 24h, 32h and 40h time points using ViewLux plate reader during compound treatment.
# Potency is read from the fitted curve at half-maximal effect.
row,Compound,Potency
1,CC(C)C=O,inactive
2,CCCCN1CCCC1C(=O)Nc1c(C)cc(C)cc1C (stereo not given),15.1 µM (active)
3,Clc1cc(Cl)nc(Cl)n1,inactive
4,C=CCc1ccccc1OCC(O)CNC(C)C (stereo not given),inactive
5,Cc1ccc(CO)cc1,inactive
6,O=C1NCCN1CCO,inactive
7,Cc1ccc2c(Br)cc(Br)c(O)c2n1,inactive
8,Cc1ccc(OC(=O)c2ccccc2O)cc1,inactive
9,Nc1nnc(-c2ccc([N+](=O)[O-])o2)o1,inactive
10,CC(=O)OCC(=O)NCCCOc1cccc(CN2CCCCC2)c1,inactive
11,COC(=O)C1=C(C)NC(C)=C(C(=O)O[C@@H]2CCCN(Cc3ccccc3)C2)[C@@H]1c1cccc([N+](=O)[O-])c1,inactive
12,Oc1ccc(Cl)c2cccnc12,inactive
13,CCOC(=O)OC(C)OC(=O)[C@@H]1N2C(=O)[C@@H](NC(=O)[C@H](N)c3ccccc3)[C@H]2SC1(C)C (stereo not given in full),inactive
14,CCC(C)(C)OC,inactive
15,C[C@@H](O)[C@H]1C(=O)N2C(C(=O)O)=C([C@H]3CCCO3)S[C@H]12,inactive
16,CO/N=C(/C(=O)N[C@@H]1C(=O)N2C(C(=O)O)=C(COC(N)=O)CS[C@H]12)c1ccco1,inactive
17,O=C=Nc1ccc(Cl)c(Cl)c1,inactive
18,COc1cc(Nc2c(C#N)cnc3cc(OCCCN4CCN(C)CC4)c(OC)cc23)c(Cl)cc1Cl,21.3 µM (active)
19,C[C@H]1c2cccc(O)c2C(O)=C2C(=O)[C@]3(O)C(O)=C(C(N)=O)C(=O)[C@@H](N(C)C)[C@@H]3[C@@H](O)[C@@H]21,inactive
20,CCC(OCCCOC)OC(C)=O (stereo not given),inactive

row,Compound,Potency
1,O=[N+]([O-])c1cc(C2CCCCC2)c(O)c([N+](=O)[O-])c1,inactive
2,CCOC(=O)c1ccccc1C(=C1C=C(Br)C(=O)C(Br)=C1)c1cc(Br)c(O)c(Br)c1,inactive
3,CCCCCCCCCI,inactive
4,NNC(=O)CP(=O)(c1ccccc1)c1ccccc1,inactive
5,O=C1CCCCCCCCCCOCCCCO1,49 µM (active)
6,O=C(OCC(O)CO)c1ccccc1Nc1ccnc2cc(Cl)ccc12 (stereo not given),inactive
7,O=C(CCc1ccc(O)cc1)c1c(O)cc(O)cc1O,inactive
8,C1C[C@@H]2[C@H]3CC[C@H](C3)[C@@H]2C1,inactive
9,CC1=Nc2ccc3ccccc3c2C1(C)C,inactive
10,Cc1cccc(O)c1N,inactive
11,CC1=C(Br)C(=O)C(Br)=C/C1=C(/c1ccccc1S(=O)(=O)O)c1cc(Br)c(O)c(Br)c1C,inactive
12,CCOC(=O)c1ccc(I)cc1,35 µM (active)
13,CC(=O)Nc1ccc(C)cc1C,inactive
14,COc1cc(C(=O)NC2CCN(C)CC2)ccc1Nc1ncc2c(n1)N(C1CCCC1)CC(F)(F)C(=O)N2C,20 µM (active)
15,CCCCCCCCCCCCCCN(CCO)CCO,43.6 µM (active)
16,C/C=C/C=C/C=O,inactive
17,C=C1CCC2CC1C2(C)C (stereo not given),inactive
18,CN1CCCN=C1COC(=O)C(O)(c1ccccc1)C1CCCCC1 (stereo not given),inactive
19,Cc1ccccc1S,inactive
20,CC(=O)OCCN(CCOC(C)=O)c1ccc(N=Nc2ccc([N+](=O)[O-])cc2C#N)cc1,inactive
